Shown are actives, neighbours in structure and some others; about 2.4% of the full set was active somewhere.
CHO-K1 Ca antag: M1 antagonist counterscreen hit in parental CHO-K1 cells; ATP-induced calcium, Fluo-8 fluorescence; inhibition, % at 3 µM; 360,000 tested, 0.6% active;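 active = inhibition above a per-plate cutoff, the plate's mean sample inhibition plus 3 SD, cut at about 24% in these data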;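 note: 0% = DMSO plus EC80 ATP and 100% = DMSO alone without ATP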
CHRM1 agonist: human M1 muscarinic receptor agonists, primary screen, Fluo-8 calcium fluorescence, CHO-K1 cells, HTS. CHO-K1 hM1, agonist mode; 0% DMSO, 100% acetylcholine EC100. 360,000 tested, 0.33% active. activation, % at 3 µM. Muscarinic acetylcholine receptor M1 (Homo sapiens), P11229;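 active = activation above the run's mean compound activation plus 3 SD, cut at about 16% in these data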;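 note: peak over basal fluorescence ratio within a 140 s kinetic read after compound addition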
Target sequence (P11229 whole entry, looked up): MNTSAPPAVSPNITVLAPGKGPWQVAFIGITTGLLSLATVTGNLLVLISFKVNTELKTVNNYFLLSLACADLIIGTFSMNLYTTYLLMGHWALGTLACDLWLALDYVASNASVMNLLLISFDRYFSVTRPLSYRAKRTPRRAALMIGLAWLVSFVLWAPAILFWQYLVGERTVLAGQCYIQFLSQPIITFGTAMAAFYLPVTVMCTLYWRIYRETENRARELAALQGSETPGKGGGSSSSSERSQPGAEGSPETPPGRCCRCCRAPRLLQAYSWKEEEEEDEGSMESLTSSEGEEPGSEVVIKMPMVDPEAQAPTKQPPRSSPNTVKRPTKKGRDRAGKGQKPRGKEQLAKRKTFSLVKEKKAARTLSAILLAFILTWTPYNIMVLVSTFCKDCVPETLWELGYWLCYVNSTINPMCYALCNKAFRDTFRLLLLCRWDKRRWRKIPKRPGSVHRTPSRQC
M1 antag: human M1 muscarinic receptor antagonists, primary screen, CHO-K1 cells, Fluo-8 calcium fluorescence, 1536-well; Muscarinic acetylcholine receptor M1 (Homo sapiens), P11229; CHO-K1 hM1, ACh EC80 antagonist; inhibition, % at 3 µM; 360,000 tested, 1.3% active;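 active = percent inhibition above its own plate's cutoff, namely the mean of that plate's compound wells plus 3 SD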;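 note: peak over basal fluorescence ratio during 140 s after agonist addition; 0% = ACh EC80 plus DMSO and 100% = DMSO alone without agonist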
CHO-K1 Ca ag: counter-screen for M1 agonists: effect in parental CHO-K1 cells; Fluo-8 calcium fluorescence; scaled to maximal ATP response, vehicle zero; activation, % at 3 µM; 360,000 tested, 0.48% active; in the data active = activation above about 15%;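 note: untransfected CHO-K1 host cells lacking M1 receptor as counterscreen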
CHRM1 PAM: human M1 muscarinic receptor positive allosteric modulators, primary screen, CHO-K1 cells, Fluo-8 calcium fluorescence, 1536-well; Muscarinic acetylcholine receptor M1 (Homo sapiens), P11229; CHO-K1 hM1, ACh EC20; 0% = ACh EC20, 100% = maximal ACh; 360,000 tested, 0.088% active; activation, % at 3 µM; in the data active = activation above about 19%, passing the limit was not always enough
M1 PAM parental: nonselective calcium activators in parental CHO-K1 cells, primary screen, counter-screen for M1 PAM project, cell-based, Fluo-8 calcium fluorescence, full deck, 1536-well. ATP EC20; 0% at ATP EC20, 100% at ATP max. activation, % at 3 µM. 360,000 tested, 0.02% active;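 active = activation above the run cutoff, the mean activation of all test compounds plus 3 SD, cut at about 40% in these data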;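 note: peak over basal fluorescence ratio in a 140 s read after ATP addition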
Starred values were filed as active, the others as inactive.

SMILES	CHO-K1 Ca antag	CHRM1 agonist	M1 antag	CHO-K1 Ca ag	CHRM1 PAM	M1 PAM parental
O=C(O)c1cccc(-n2sc3ccccc3c2=O)c1	-11	-3	-2	1	10	23
CCN(CC)S(=O)(=O)c1cccc(NC(=O)COC(=O)c2[nH]c(C)c(C(C)=O)c2C)c1	8	4	31*	8	-16	7
C=CCc1cc(Cl)ccc1OCCCNC(C)CC (configuration not stated)	-2	-7	24*	2	-22	1
CCC(CC)NC(=O)Cc1ccc(F)cc1	-1	-3	7	12	0	-10
COc1cccc2cc(C(=O)C3=C(O)C(=O)N(CCN4CCOCC4)C3c3cccc(Cl)c3)oc12 (configuration not stated)	27*	5	-11	-1	18	8
Fc1ccc(-n2nnc(-c3cccnc3)n2)cc1	-12	-1	-24	1	18	17
CCOc1ccc(NS(=O)(=O)c2ccc(C(=O)N(C)CC(=O)Nc3ccccc3Br)cc2)cc1	-16	5	-6	5	1	4
COc1ccc(-c2csc(N(CCCN(C)C)C(=O)c3ccccc3Cl)n2)cc1	-16	-9	53*	3	-28	11
Cc1nc2ccccc2c2oc(C(=O)Nc3ccc4c(c3)OCCO4)cc12	2	-2	-5	0	5	7
C[n+]1c(-c2ccccc2)cc2c(=Cc3ccccc3)c3ccccc3n21	4	-9	46*	0	-27	-4
CC(C)C1C(=O)N(Cc2cn(CCC3OCCCO3)nn2)CCS(=O)(=O)N1Cc1ccc(-c2ccc(Cl)c(Cl)c2)cc1 (configuration not stated)	-6	1	5	0	-2	7
CSC1=NSC2=NC(=O)/C(=C/c3coc4ccccc4c3=O)C(=N)N12	35*	78*	56*	45*	-24	-3
COc1ccc(CCNC(=O)c2cc(-c3ccccn3)nc3c(Cl)cccc23)cc1OC	-5	-3	-11	0	5	0
Cc1cc(C)c(NC(=O)C2CCCN2CCO)c(C)c1 (configuration not stated)	-13	-5	-11	1	7	19
CCCNC(=O)C1(C)CCN(Cc2ccc(C)c3ccccc23)C1 (configuration not stated)	-12	-7	-8	1	1	9
CCOC(=O)C1CCCN(C2=C(NS(=O)(=O)c3ccc(Br)cc3)C(=O)c3ccccc3C2=O)C1 (configuration not stated)	5	41*	30	4	-20	-9
O=C(N[C@@H]1CCC(=O)N(CC[C@H](Oc2ccccc2)c2ccccc2)CC1)OCc1ccccc1	-9	-7	4	0	-3	10
CC(C)c1cccc(OCC(=O)Nc2ccc(S(=O)(=O)Nc3ccccn3)cc2)c1	-22	-8	3	1	4	-2
COc1ccc(C(CCNCc2ccc(OC(C)C)cc2)C(C)C)cc1 (configuration not stated)	12	-2	36*	9	-17	-13
COc1ccc(C(O)(CCN2CCCCC2)C2CCCCC2)cc1 (configuration not stated)	3	-9	101*	0	-27	-4
COc1ccccc1/C=C/C=NC1C(=O)N(c2ccccc2)[N+](C)=C1C (configuration not stated)	-2	-6	5	1	-4	2
O=C(Nc1ccc(F)cc1)Nc1cc(OCC(F)(F)F)cc(OCC(F)(F)F)c1	32*	1	18	14	-18	-13
O=C(NCC1CCCCC1)c1ccc2sc([C@H]3C[C@H](O)[C@@H](CO)O3)nc2c1	35*	-2	-8	2	8	-13
O=C(Nc1ccc2c(c1)OCO2)C1Cc2c(-c3ccc4c(c3)OCO4)ccnc2O1 (configuration not stated)	-11	-1	-6	4	2	13
COc1ccc(CN2CCCC(C(=O)c3ccc4c(c3)OCO4)C2)c(F)c1 (configuration not stated)	-16	-3	93*	4	-23	4
